This is a sample that favours compounds with a hit; in the whole collection about 5.9% have one here.
Coupling enz: coupling enzyme interference in Giardia aldolase counter-screen; 0.67% of 290,000 active; activity change, negative = inhibition, % at 58.2 µM, hits read low; coupling enzyme system counterscreen, AmpLite Red fluorescence; AID 2472; in the data active means activity change below about -30%
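Counterscreen of the coupled detection system alone, without aldolase: glyceraldehyde-3-phosphate coupling enzymes plus AmpLite Red readout. Compounds at 57.5 uM final, 10 min RT preincubation, 20 min RT reaction, fluorescence 525/598 nm.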
GALK inhibitor: blocks human galactokinase activity; Purified GALK, Kinase-Glo residual ATP luminescence; Potency, µM (doses to about 57.5 µM), hits mostly inhibitors; 0.007% of 270,000 active
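Luminescence from leftover ATP (Ultra-Glo luciferase/luciferin) served as read-out after a 1 h room-temperature reaction of 5 nM GALK with 35 uM ATP and 100 uM galactose.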
VP16 counter: inhibits Gal4-VP16 luciferase reporter, ROR gamma counter-screen. Drosophila S2 Gal4-VP16 UAS-luciferase, luminescence, 20 h. Potency, µM (titrated, usually from 53.6 µM), usual class: inhibitors. 3.5% of 310,000 active. AID 2546;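 further: Gal4-VP16 expression switched on by copper sulfate through the metallothionein promoter; nearly all actives have a fitted effect of over 50% in size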
rTrxR1 inhibitor: rat TrxR1 inhibition; Potency, µM (highest dose often 114 µM), usual class: inhibitors; recombinant rTrxR1, NADPH fluorescence consumption, selenite substrate; 1% of 390,000 active; further: nearly all actives have a fitted effect of over 65% in size
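Rat TrxR1 (90 nM in the dispensed reagent) was pre-reduced with 400 uM NADPH for 5 min at room temperature, then incubated with compound for 15 min. After 400 uM selenite was added, NADPH fluorescence (Ex 340/Em 450 nm) was followed for 8 min.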
RORgamma inh: blocks mouse ROR gamma transcriptional activity; 5.4% of 310,000 active; Drosophila S2 Gal4-RORgamma UAS-luciferase reporter, 20 h; Potency, µM (doses to about 53.6 µM), usual class: inhibitors; further: nearly all actives have a fitted effect of over 60% in size
Target sequence (P51450 whole entry, looked up, the tested form may be a part): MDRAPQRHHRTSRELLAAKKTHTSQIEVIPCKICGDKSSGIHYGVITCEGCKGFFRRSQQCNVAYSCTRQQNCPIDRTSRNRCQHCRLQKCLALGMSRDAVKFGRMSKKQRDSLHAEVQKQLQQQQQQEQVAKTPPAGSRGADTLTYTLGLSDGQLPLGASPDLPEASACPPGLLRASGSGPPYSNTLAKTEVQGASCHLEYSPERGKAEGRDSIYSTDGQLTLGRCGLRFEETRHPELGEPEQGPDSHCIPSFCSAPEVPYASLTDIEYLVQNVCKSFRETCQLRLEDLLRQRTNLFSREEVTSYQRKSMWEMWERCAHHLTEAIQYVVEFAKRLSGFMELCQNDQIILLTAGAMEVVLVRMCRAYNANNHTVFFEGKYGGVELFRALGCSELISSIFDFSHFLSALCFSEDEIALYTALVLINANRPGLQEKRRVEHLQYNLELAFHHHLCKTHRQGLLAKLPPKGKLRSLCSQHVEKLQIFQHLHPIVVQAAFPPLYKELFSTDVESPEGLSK
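Schneider cells (Drosophila), stable Gal4 DBD–ROR gamma + UAS-luc; 1 hr cmpd preincubation; Cu2+ induction 700 uM final; 20 hr ambient; luminescence.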
TrxR1 substrate: is turned over as a substrate by rat TrxR1 | O89049 | purified TrxR1 substrate turnover, NADPH consumption readout | Potency, µM (highest dose often 114 µM) | 0.01% of 390,000 active | AID 588456; further: nearly all actives have a fitted effect of over 50% in size
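Rat TrxR1, dispensed at 90 nM, was prereduced with 400 uM NADPH (final) for 5 min at ~22 deg C, then incubated with compound 15 min before 400 uM selenite. A first-read NADPH fluorescence drop versus no-compound background flagged substrates.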
A number is an active result; – = inactive; ? = inconclusive; · = no result shown; [ ] = remark or other dose. Unless noted, the call rests on the fitted dose curve; in most records, active means well fitted curve in the direction sought with a large enough effect; inconclusive means small, poorly fitted or top-dose-only effect, or another doubt; inactive means no such curve, though single readings can be large; an effect the other way counts as inactive or inconclusive.

SMILES	Coupling enz	GALK inhibitor	VP16 counter	rTrxR1 inhibitor	RORgamma inh	TrxR1 substrate
Cc1nn(-c2ccccc2)c(N2CCCC2)c1/C=N/NC(=S)Nc1ccccc1F	–	·	0.35µM	–	0.35µM	–
O=C(NC(=S)NNC(=O)c1ccccc1[N+](=O)[O-])c1ccc(Br)cc1	–	–	6.3µM	–	6.3µM	–
CCCCN(C)CC(O)Cn1cc(/C=C/C(=O)c2ccc(C)cc2)c2ccccc21 (stereo not drawn)	–	·	?	–	?	–
CCN(C(=S)NC(=O)c1ccccc1Br)C1CCCCC1	–	·	2.8µM	–	1µM	–
CC(=O)Oc1cccc(N2C(=O)c3cccc4c([N+](=O)[O-])ccc(c34)C2=O)c1	–	–	5.62µM	–	8.91µM	–
C=CS(=O)(=O)c1c2cc(OC)ccc2nc2ccc(OC)cc12	·	·	·	1.3µM	·	–
Cc1ccc(C)c(NC(=S)NNc2ccc(F)cc2F)c1	–	–	3.2µM	–	?	–
CCCNC(=O)CCn1c(-c2ccc(C)cc2)cc(C(=O)OCC)c1C	–	–	–	–	–	–
Cc1cccc(Nc2ncnc(N)n2)c1	–	–	–	–	–	–
Cc1ccc(C)c(C(=O)c2ccccc2NC(=O)c2ccccn2)c1	–	–	–	–	–	–
CC1=CC(C)(C)NC(=S)N1c1ccccc1C	–	–	–[10 µM]	–	2.2µM	–
CCOc1ccc(N(CC(=O)Nc2ccccc2CC)S(=O)(=O)c2c(C)[nH]c(=O)[nH]c2=O)cc1	·	·	·	–	·	–
CC1C/C(=N/Nc2ccc([N+](=O)[O-])cc2[N+](=O)[O-])CC(C)(C)C1 (stereo not drawn)	–	–	–	–	–	–
O=C(CSc1ccc(-c2ccco2)nn1)Nc1ccc(F)cc1F	·	–	–	25µM	–	–
COc1ccc(/C=C2/SC(=S)N(CCC(=O)N3CCN(C)CC3)C2=O)cc1	–	–	–	–	10µM	–
COc1ccc(-c2csc(NC(=S)NC(=O)/C=C/c3ccc(C(C)C)cc3)n2)cc1OC	–	–	7.9µM	–	4µM	–
COc1cc(CNS(=O)(=O)c2ccc3c(c2)CC(C)N3C(=O)C2CCC2)cc(OC)c1OC (stereo not drawn)	–	–	6.3µM	–	–	–
CCOc1cc(NC(=S)NCCc2ccccc2)c(OCC)cc1NC(C)=O	–	–	–	–	11µM	–
N#CC1CCCc2c1[nH]c1ccc([N+](=O)[O-])cc21 (stereo not drawn)	–	–	–	–	–	–
O=C(CCN1CCN(c2ccccc2)CC1)N/N=C/c1ccc(O)c(O)c1O	-40	–	–	–	–	–
Cn1nc(C(=O)Nc2ccccc2Cl)cc1C(=O)Nc1ccccc1Cl	·	·	·	–	·	–
Cc1noc(Cn2c(=O)c3ccccc3n(CC(=O)Nc3ccc(C(C)C)cc3)c2=O)n1	·	·	·	–	·	–
CCC(Sc1nc(=O)cc(N)n1CCc1ccccc1)C(=O)Nc1cc(C)on1 (stereo not drawn)	–	–	–	–	–	–
CC(=O)CCS(=O)(=O)c1ccc(NC(C)=O)cc1	–	–	–	39.8µM	–	–
COc1ccccc1CNC(=O)CC(c1ccc(F)cc1)N1Cc2ccccc2C1=O (stereo not drawn)	·	·	·	–	·	–
SMILES	Coupling enz	GALK inhibitor	VP16 counter	rTrxR1 inhibitor	RORgamma inh	TrxR1 substrate
CCC/C(=N\NC(=O)C1CC1)c1ccccc1	·	·	·	–	·	–
COc1ccc(Cl)cc1NC(=O)NNC(=O)c1ccccn1	·	–	7.1µM	–	4.5µM	–
COC(=O)c1nn(-c2ccccc2)ccc1=O	–	–	–	–	–	–
COc1ccc(Cn2c(CO)cnc2SCc2ccc(F)cc2)cc1	·	·	·	–	·	–
CC(C)N(Cc1cn(C)nc1-c1cccc(Cl)c1)CC1CCC(=O)N1 (stereo not drawn)	–	–	–	–	–	–
O=C(Nc1nnc(C2CC2)s1)C1Cc2ccccc2CN1S(=O)(=O)c1cccs1 (stereo not drawn)	–	–	?	–	1.41µM	–
Oc1ccc(/C=N/Nc2cccc3cccnc23)c(O)c1	–	–	–[0.365 µM]	–	2.5µM	–
COC(=O)c1cccc(C(=O)N2CCC(CO)(Cc3ccccc3Cl)CC2)c1	–	–	–	–	–	–
N/C(=N/O)c1nc(N2CCCC2)nc(N2CCCC2)n1	·	·	·	–	·	–
NC(=S)N/N=C/c1ccc(-c2cc(Cl)cc(Cl)c2)o1	–	–	4µM	?	1.3µM	–
Cn1ccnc1SCC(=O)NC1CCCCC1	–	–	–	–	–	–
COc1ccc(N=N/C(=C\O)C(=O)c2cccs2)cc1	–	–	?	–	–	–
c1ccc2[nH]c(CSc3nc4ccccc4s3)nc2c1	–	–	?	–	20µM	–
CCCn1nnnc1SCC(=O)NNC(=O)c1ccco1	–	–	–	–	–	–
OCC1CCCN(C(=S)Nc2ccc(Nc3ccccc3)cc2)C1 (stereo not drawn)	–	–	7.9µM	–[11.4 µM]	7.1µM	–
Cc1occc1C(=O)NCCCCNC(=O)c1ccoc1C	–	–	–	?	–	–
CCOc1cc(/C=N/NC(=O)c2ccc(=O)n(C)c2)ccc1O	–	–	–	–	–	–
Cc1cccc(OCCCC(=O)Nc2nc3ccccc3[nH]2)c1	–	–	–	–	14µM	–
CCC/C(=N/NC(=O)c1cccc(Cl)c1)c1ccccc1	–	–	?	–	12.6µM	–
CCOC(=O)c1nn(-c2ccc(C)cc2)c(=O)c2c(N)scc12	-55	–	–	–	?	–
Cc1ccc2nc(-c3ccccc3N)[nH]c2c1	–	–	–[10 µM]	–	10µM	–
CCOc1ccc(-c2csc(NC(=O)c3cccc(N4C(=O)CCC4=O)c3)n2)cc1	–	·	–	–	–	–
O=S(=O)(NCc1cccs1)c1ccc(Br)cc1	–	–	–	–	?	–
O=[N+]([O-])c1cc(CN2CCN(c3cccc(C(F)(F)F)c3)CC2)c2cccnc2c1O	–	–	?	–	0.11µM	–
CC1C/C(=N/Nc2nc3ccccc3[nH]2)CC(C)(C)C1 (stereo not drawn)	–	–	8.91µM	–	3.16µM	–
COc1ccc(C)cc1NC(=O)c1c2c(nc3ccccc13)C(=O)N(C1CCCCC1)C2	·	·	·	–	·	–
Cc1ccc(-c2ccc(C3C4C=CCCC4(C)C(=O)N3Cc3ccccc3)c(F)c2)cc1 (stereo not drawn)	–	·	–	–	–	–
COc1ccc(N=C2C(=Nc3ccc(OC)cc3)N(c3ccc(OC)cc3)C(=S)N2C(=O)c2ccc(OC)cc2)cc1	–	–	–	–	?	–
Cc1cc2ncn(CC(O)COc3cccc(C(=O)O)c3)c2cc1C (stereo not drawn)	–	–	–	–	–	–

Source: PubChem
